These results are taken from ChEMBL document CHEMBL3988442, “University of Dundee, Small-Polar-MMV Screening Library” (2021).

For some of these results: Measured potencies and affinities stand elsewhere.

What all share (parameters): scale not given: direction of the effect not stated beside the values
For assay [1], the target named is Protein translocase subunit SecA (Escherichia coli (strain K12)) (UniProt P10408). Put plainly: Assay to Identify E. coli SecA ATPase Inhibitors. It counts as functional. To be noted: 30 µM.
Assay [2] has as its target T1, Ubiquitin-activating enzyme e1, putative (Leishmania donovani (strain BPK282A1)) (UniProt E9BSI1).
T1 sequence (whole entry): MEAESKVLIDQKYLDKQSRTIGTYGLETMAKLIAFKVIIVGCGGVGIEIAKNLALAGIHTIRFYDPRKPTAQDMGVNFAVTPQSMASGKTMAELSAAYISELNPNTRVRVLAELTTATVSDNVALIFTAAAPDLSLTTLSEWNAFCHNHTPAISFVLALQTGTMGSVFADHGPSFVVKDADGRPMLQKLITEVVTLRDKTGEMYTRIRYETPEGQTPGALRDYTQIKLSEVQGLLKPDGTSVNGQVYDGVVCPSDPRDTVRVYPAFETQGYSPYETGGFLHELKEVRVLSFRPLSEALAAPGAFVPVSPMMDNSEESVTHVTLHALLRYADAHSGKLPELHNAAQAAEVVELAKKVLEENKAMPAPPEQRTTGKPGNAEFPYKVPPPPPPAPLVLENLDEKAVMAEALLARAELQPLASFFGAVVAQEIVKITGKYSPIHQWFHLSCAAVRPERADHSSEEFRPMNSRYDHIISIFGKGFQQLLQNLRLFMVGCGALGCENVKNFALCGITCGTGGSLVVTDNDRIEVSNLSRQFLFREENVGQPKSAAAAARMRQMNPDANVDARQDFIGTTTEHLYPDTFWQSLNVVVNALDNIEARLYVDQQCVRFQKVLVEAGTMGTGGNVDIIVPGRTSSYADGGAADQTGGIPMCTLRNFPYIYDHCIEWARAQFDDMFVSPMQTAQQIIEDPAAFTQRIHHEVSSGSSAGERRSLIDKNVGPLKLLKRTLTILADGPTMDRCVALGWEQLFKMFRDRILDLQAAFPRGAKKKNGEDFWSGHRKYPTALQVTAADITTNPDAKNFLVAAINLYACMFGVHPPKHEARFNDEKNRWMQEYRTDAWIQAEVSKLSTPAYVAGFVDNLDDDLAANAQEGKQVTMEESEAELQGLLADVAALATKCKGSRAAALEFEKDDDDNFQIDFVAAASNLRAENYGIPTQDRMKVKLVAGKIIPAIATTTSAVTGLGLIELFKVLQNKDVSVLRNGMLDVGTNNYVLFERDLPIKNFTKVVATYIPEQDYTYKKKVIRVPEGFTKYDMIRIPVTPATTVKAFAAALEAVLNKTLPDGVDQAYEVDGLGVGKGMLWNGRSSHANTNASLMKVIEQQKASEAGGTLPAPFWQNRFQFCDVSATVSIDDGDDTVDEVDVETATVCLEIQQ
Kind of assay: Leishmania donovani Ubiquitin Activating Enzyme (LdE1). It counts as functional. To be noted: 30 µM.

For assay [3], the target named is AMP-activated protein kinase, AMPK (Homo sapiens) (UniProt P54646+O43741+P54619+Q9UGJ0+Q9Y478+Q13131+Q9UGI9). Put plainly: AMP-dependent Kinase enzyme assay. An in vitro enzyme assay that detects ADP turnover that is directly proportional to AMPK activity. This uses naive AMPK that is activated during the assay with MK-8722. It counts as functional. To be noted: 30 µM.

Assay [4] deals with Sialic acid-binding Ig-like lectin 9 (Homo sapiens) (UniProt Q9Y336). Kind of assay: Hs-Siglec9 ALPHAscreen SOP 20170721. Particulars: 10 µM. On the technique in general: Alpha assays give light when donor and acceptor beads are brought close together.
Assay [5] relates to Trypanosoma cruzi. Kind of assay: Trypanosoma cruzi phosphomannomutase and mannose-1-phosphate guanylyltransferase assay. The format is functional. To be noted: 10 µM.
For assay [6], the target named is T2, Arginase-2, mitochondrial (Homo sapiens) (UniProt P78540).
T2 sequence (whole entry): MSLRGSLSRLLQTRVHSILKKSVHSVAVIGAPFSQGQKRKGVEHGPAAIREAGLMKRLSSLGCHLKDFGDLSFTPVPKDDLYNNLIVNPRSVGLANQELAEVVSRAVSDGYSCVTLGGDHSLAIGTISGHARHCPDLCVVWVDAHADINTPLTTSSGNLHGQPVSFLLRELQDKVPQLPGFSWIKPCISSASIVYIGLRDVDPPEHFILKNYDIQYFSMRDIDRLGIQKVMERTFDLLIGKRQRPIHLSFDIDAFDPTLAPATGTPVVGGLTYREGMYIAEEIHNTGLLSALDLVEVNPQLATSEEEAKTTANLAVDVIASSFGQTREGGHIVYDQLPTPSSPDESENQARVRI
Put plainly: in vitro enzyme assay to detect the production of urea directly proportional to the activity of Arginase II. Further: in the data most compounds retested in dose-response had high values. The format is functional. Particulars: 33.3 µM.

Assay [7] deals with T3, Proteasome subunit beta (Trypanosoma cruzi) (UniProt O96673).
T3 sequence (whole entry): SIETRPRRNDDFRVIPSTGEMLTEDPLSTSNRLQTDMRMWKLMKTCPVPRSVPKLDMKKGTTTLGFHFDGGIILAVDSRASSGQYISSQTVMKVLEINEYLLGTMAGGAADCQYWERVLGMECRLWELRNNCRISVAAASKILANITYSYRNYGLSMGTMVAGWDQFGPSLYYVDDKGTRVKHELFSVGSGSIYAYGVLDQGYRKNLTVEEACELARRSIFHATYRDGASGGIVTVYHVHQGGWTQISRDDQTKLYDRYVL
Put plainly: Trypanosoma cruzi proteasome chymotrypsin-like activity (TcProtChymo) assay. Further: in the data most compounds retested in dose-response had high values. Particulars: 9.37 µM. It counts as functional.

Assay [8] is filed under the species Homo sapiens. Kind of assay: To identify inhibition of the IFN signalling (Jak-Stat) pathway via expression of an eGFP reporter gene under the control of an IFN-stimulated response element (ISRE) containing MxA promoter. The format is functional. To be noted: 30 µM. (A reporter such as luciferase makes a cellular process visible.)
Assay [9] addresses T4, Tyrosyl-tRNA synthetase, putative (Trypanosoma cruzi (strain CL Brener)) (UniProt Q4DSP6).
T4 sequence (whole entry): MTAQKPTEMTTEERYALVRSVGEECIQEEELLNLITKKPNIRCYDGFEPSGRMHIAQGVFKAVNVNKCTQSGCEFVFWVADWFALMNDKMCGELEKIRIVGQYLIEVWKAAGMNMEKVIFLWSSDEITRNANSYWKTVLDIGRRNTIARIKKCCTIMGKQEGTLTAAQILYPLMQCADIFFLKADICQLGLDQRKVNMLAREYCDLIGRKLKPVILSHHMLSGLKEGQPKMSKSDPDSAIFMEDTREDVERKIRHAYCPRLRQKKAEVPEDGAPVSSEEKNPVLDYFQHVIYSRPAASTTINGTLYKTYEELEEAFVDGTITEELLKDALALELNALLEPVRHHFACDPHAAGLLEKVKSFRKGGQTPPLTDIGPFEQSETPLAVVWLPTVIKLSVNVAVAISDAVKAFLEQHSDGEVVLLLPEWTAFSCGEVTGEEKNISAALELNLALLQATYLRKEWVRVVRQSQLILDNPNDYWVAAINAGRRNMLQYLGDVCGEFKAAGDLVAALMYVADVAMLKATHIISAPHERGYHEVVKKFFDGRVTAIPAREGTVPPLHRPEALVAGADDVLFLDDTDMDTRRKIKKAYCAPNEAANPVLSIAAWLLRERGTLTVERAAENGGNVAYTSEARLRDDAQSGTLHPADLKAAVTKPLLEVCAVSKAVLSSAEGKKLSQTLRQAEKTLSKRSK
Kind of assay: Trypanosoma cruzi tyrosyl tRNA synthetase (TcYRS) _High Tyrosine SOP. Further: in the data most compounds retested in dose-response had high values. Particulars: 30 µM. It counts as functional.

In assay [10] the target is T4, Tyrosyl-tRNA synthetase, putative (Trypanosoma cruzi (strain CL Brener)). Kind of assay: Trypanosoma cruzi tyrosyl tRNA synthetase (TcYRS) SOP. The format is functional. Particulars: 30 µM.
The target of assay [11] is Chromo domain-containing protein 1 (Saccharomyces cerevisiae (strain ATCC 204508 / S288c) (Baker's yeast)) (UniProt P32657). Kind of assay: ScCHD-1 Enzyme Inhibition Assay. Further: in the data most compounds retested in dose-response had high values. It counts as functional. Particulars: 30 µM.
Sequence of Chromo domain-containing protein 1 (Saccharomyces cerevisiae (strain ATCC 204508 / S288c) (Baker's yeast)) (P32657 whole entry, the tested form may be a part): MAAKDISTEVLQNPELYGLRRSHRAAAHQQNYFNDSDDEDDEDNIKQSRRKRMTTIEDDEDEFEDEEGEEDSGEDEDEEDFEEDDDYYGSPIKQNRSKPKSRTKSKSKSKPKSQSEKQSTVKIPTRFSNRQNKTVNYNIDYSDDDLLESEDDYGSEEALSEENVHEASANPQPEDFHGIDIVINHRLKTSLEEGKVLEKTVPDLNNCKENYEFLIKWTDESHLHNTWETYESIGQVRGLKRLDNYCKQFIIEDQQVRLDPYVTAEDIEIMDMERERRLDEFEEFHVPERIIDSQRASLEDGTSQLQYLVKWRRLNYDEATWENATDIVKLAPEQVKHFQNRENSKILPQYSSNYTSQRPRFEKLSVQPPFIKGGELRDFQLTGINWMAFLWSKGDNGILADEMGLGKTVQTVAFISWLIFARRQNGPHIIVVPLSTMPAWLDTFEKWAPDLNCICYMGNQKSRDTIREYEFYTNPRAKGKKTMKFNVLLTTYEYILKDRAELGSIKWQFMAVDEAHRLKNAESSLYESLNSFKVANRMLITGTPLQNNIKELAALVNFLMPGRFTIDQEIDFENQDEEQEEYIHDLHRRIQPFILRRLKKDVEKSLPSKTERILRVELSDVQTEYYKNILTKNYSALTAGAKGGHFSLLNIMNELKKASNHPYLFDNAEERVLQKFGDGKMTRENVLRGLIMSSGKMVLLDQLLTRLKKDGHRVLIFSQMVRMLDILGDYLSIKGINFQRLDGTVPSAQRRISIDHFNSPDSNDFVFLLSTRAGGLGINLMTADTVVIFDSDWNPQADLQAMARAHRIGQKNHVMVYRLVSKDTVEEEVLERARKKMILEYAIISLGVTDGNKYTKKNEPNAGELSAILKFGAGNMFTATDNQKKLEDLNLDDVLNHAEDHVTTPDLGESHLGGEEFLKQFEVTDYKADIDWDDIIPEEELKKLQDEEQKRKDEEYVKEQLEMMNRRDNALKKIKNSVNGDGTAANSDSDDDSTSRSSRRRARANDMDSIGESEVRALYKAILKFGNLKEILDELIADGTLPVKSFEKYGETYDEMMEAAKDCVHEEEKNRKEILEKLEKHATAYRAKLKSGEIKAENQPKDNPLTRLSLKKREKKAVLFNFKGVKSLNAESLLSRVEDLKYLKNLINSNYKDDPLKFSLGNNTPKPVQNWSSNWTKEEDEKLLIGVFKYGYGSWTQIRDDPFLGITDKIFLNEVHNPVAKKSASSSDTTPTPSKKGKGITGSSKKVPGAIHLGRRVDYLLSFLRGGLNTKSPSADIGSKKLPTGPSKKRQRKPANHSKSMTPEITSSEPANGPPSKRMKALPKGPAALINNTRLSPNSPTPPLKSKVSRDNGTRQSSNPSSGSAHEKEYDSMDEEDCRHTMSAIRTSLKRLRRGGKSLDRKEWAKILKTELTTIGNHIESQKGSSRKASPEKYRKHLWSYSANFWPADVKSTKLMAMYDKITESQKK

Sequence of Protein translocase subunit SecA (Escherichia coli (strain K12)) (P10408 whole entry): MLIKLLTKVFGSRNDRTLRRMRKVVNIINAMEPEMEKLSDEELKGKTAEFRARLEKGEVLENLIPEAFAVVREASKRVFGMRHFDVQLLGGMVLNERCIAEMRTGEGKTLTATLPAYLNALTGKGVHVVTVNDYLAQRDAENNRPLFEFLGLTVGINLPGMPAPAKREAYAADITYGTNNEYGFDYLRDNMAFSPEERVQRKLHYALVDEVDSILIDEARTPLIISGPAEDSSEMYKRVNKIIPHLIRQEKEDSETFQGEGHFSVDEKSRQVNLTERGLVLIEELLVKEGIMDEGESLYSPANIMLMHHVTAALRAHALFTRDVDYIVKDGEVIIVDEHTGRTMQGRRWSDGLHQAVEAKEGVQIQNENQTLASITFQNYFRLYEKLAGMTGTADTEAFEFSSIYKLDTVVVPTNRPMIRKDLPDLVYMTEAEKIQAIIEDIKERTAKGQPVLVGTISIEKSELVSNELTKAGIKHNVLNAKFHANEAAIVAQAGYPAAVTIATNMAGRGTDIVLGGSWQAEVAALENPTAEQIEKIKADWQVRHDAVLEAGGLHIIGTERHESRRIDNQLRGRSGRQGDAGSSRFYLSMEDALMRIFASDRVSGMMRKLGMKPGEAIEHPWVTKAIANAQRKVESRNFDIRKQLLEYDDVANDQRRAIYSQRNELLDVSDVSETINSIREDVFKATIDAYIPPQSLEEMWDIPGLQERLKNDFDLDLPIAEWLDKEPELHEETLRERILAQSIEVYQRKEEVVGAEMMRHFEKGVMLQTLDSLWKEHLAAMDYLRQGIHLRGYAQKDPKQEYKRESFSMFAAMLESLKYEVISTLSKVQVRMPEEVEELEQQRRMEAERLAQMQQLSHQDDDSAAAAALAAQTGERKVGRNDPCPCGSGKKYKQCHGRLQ
Sequence of Sialic acid-binding Ig-like lectin 9 (Homo sapiens) (Q9Y336 whole entry): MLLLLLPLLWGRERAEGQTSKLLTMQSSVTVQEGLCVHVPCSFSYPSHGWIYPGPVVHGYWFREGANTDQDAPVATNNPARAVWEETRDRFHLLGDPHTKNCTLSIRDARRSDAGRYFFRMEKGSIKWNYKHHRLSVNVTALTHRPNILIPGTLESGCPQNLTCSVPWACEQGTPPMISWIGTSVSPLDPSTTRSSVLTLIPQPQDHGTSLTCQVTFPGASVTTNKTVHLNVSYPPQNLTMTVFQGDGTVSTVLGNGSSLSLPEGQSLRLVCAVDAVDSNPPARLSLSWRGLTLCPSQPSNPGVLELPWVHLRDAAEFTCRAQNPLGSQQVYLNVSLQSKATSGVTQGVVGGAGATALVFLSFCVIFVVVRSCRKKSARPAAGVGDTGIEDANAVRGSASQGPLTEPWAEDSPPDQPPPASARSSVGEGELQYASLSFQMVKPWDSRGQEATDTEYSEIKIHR

Turning to `Cc1cc(CN2CCN(C(C)c3nc(C4CC4)no3)CC2)no1` (stereo unspecified), the Percent Effect in assay [1] is 1.42%; in assay [2], 8.86%; in [3], -5.67%; in assay [4], -3.17%; in assay [5], -1.33%; in assay [6] it was 4.52%. Besides, the Percent Effect in [7] was 13.4%; in assay [8], 28.4%; in [9] it was -1.04%; in assay [10] it was 5.06%; in [11] it was -25.2%.

Take `Cn1cnc(S(=O)(=O)NCCCN2CCOCC2)c1Cl`: the Percent Effect was -3.33% in [1]; 2.7% in [2]; -5.32% in assay [3]; -2.1% in assay [4]; -10.5% in assay [5]; 26.1% in assay [6]. Also, the Percent Effect was 7.21% in [7]; 16.1% in [8]; 4.43% in assay [9]; 3.7% in [10]; -8.3% in [11].

With `CC(C)c1nc(N2CC(N3CCCCC3C)C2)c2cnn(C)c2n1` (stereo unspecified), the Percent Effect in assay [1] was -7.05%; in [2], -2.74%; in [3], -1.43%; in assay [4] it was -2.38%; in [5] it was -7.14%; in [6], -2%. Also, the Percent Effect in assay [7] is 4.54%; in assay [8], 4.43%; in assay [9] it was -3.12%; in assay [10] it was 8.64%; in [11] it was -2.78%.

As to `CN(C)C(C(=O)N1CCC(N2CCSCC2)CC1)c1ccccc1F` (stereo unspecified), the Percent Effect in assay [1] is -0.819%; in [2], 12.5%; in assay [3] it was -3.64%; in [4] it was 4.95%; in [5], 1.46%; in assay [6], 22.5%. For the same compound, the Percent Effect was 20.7% in assay [7]; -4.19% in assay [8]; 10.5% in assay [9]; 20.5% in assay [10]; -1.59% in [11].

On to `Cc1cnn(CC2CCCN2Cc2ncc(-c3ccccc3)o2)c1` (stereo unspecified), for which the Percent Effect in assay [1] was -1.68%; in [2], -5.41%; in [3], -10.1%; in assay [4], -3.94%; in [5], -9.53%; in [6], 4.01%. The Percent Effect in assay [7] was 8.11%; in assay [8], 10.7%; in assay [9], 10.3%; in assay [10], 18.5%; in assay [11], -6.8%.

In the case of `COc1ccc(CN(C)Cc2nc3c(cnn3C)c(=O)[nH]2)cc1OC`, the Percent Effect in assay [1] was -1.17%; in assay [2], 13.9%; in assay [3], 4.17%; in assay [4] it was 3.18%; in assay [5] it was -3.18%; in assay [6], 2.8%. For the same compound, the Percent Effect in assay [7] is 16.5%; in assay [8] it was 11.6%; in [9], 7.29%; in assay [10], 7.59%; in assay [11], -3.45%.

Regarding `CC(C)(C)C(=O)NS(=O)(=O)c1ccc(C#N)cc1C(F)(F)F`, the Percent Effect is -3.4% in assay [1]; 8.11% in assay [2]; -4.85% in assay [3]; 3.66% in assay [4]; -0.849% in assay [5]; 2.81% in assay [6]. Also, the Percent Effect in assay [7] is 1.8%; in assay [8], 7.18%; in assay [9], 1.48%; in [10] it was 11.1%; in assay [11], -3.67%.

In the case of `Cc1noc2ncc(C(=O)N3CCCC3c3cnn(C)c3)cc12` (stereo unspecified), the Percent Effect was -1.99% in assay [1]; 2.53% in [2]; -1.98% in assay [3]; -2% in assay [4]; -2.17% in assay [5]; -3.42% in assay [6]. The Percent Effect is 3.52% in [7]; 12% in assay [8]; -3.45% in assay [9]; -1.27% in assay [10]; -2.49% in assay [11].

Turning to `O=c1c2cnc(N3CCCCC3)nc2ccn1-c1ccccc1`, the Percent Effect is -4.04% in assay [1]; 9.33% in [2]; -3.82% in assay [3]; -5.64% in assay [4]; 4.71% in [5]; -7.22% in assay [6]. For the same compound, the Percent Effect in assay [7] is 15%; in assay [8] it was 8.11%; in [9] it was 2.12%; in assay [10], 10.3%; in [11] it was -8.21%.

Consider `CN(C)S(=O)(=O)c1ccc(OCCNCCn2cccn2)cc1`, for which the Percent Effect in assay [1] is -6.54%; in assay [2], 1.27%; in assay [3], 2.35%; in assay [4], -1.53%; in assay [5], -1.13%; in [6], 1.5%. Besides, the Percent Effect was 5.15% in [7]; 11.8% in assay [8]; -1.04% in [9]; -12.7% in assay [10]; -41.4% in assay [11].

Consider `Cc1cc(C)n(CC2CCCCN2CC(=O)Nc2cccnc2)n1` (stereo unspecified), for which the Percent Effect in assay [1] is -6.69%; in assay [2], 13.3%; in assay [3], -13.7%; in assay [4] it was 36.3%; in assay [5] it was 9.25%; in assay [6], 12.5%. The Percent Effect is -1.74% in assay [7]; 6.67% in assay [8]; 0.546% in assay [9]; 16.1% in assay [10]; -6.32% in assay [11].
